TMEM16A act = activators or potentiators of mouse TMEM16A chloride channel. Q8BHY3. HEK293 TMEM16A/YFP-H148Q/I152L, iodide quench fluorescence; hits give low values. B-score at 10 µM. 0.3% of 340,000 active;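 active = fluorescence-ratio B-score plate-corrected deviation score at least 3 library SD below zero, with starting fluorescence score within 5 deviations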;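 note: channel opened by trigger with iodide after compound preincubation; score built on the fluorescence ratio of max minus min over baseline; more negative score means more quench and so TMEM16A activation or potentiation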
697 NFkB inh = lowers PMA/ionomycin-induced NF-kB signal in 697 B cells. 697 B-cell NF-kB luciferase reporter, 16 h. inhibition, % at 4 µM. 0.33% of 330,000 active. AID 435022; in the data active = inhibition above about 35%
KLF5 inh = kruppel-like factor 5 inhibition | 0.23% of 290,000 active | DLD-1 KLF5 promoter-luciferase reporter, luminescence | AID 1700 | inhibition, % at 5 µM;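 active = inhibition above a per-plate limit of that plate's mean compound inhibition plus 3 SD, cut at about 60% in these data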;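 note: 0% = DMSO wells and 100% = LY294002 at 200 µM; higher means less KLF5 promoter-driven luciferase light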
TMEM16A inh = blocks the mouse calcium-activated chloride channel TMEM16A; AID 588511; 1.2% of 310,000 active; HEK293 TMEM16A/YFP iodide influx fluorescence, ionomycin; Q8BHY3; normalized B-score (activity score, 25-100; higher = stronger inhibition) at 10 µM;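 active = ratio plate-corrected score three or more library SD toward inhibition, starting fluorescence score within five deviations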;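 note: score derived from kinetic fluorescence span divided by baseline fluorescence per well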
Jurkat NFkB inh = inhibitors of the PMA/ionomycin-induced NF-kB reporter in Jurkat cells. PMA/ionomycin-induced NF-kB luciferase reporter, luminescence. 0.53% of 330,000 active. inhibition, % at 4 µM; in the data active = inhibition above about 50%
aSyn 5UTR inh = 5' untranslated region of α-synuclein, MLPCN primary screen | AID 1813 | alpha-synuclein 5'UTR reporter, inhibitor activity | inhibition, % (tested at 7.5 µM) | 0.82% of 300,000 active; in the data active = inhibition above about 60%;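 note: H4 neuroglioblastoma cells stably carrying SNCA 5'UTR luciferase fusion; 0% = DMSO wells and 100% = positive control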
TMEM16A reconf = TMEM16A (mouse) chloride channel inhibition, re-confirmation; HEK293 TMEM16A/YFP-H148Q, iodide quench fluorescence; ionomycin added to raise cell calcium; 39% of 2,300 active; AID 652189; shares compounds with TMEM16A inh; inhibition, % at 10 µM;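 active = mean duplicate percent inhibition, scaled so buffer wells are 0 and the reference blocker 100, over three buffer SD above buffer mean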
HEK293 Ca mobil = counter-screen for TMEM16A inhibitors: effect on calcium mobilization. shares compounds with TMEM16A inh. TMEM16A/YFP HEK293, Fluo4 calcium mobilization. calcium response (% of ionomycin), % at 10 µM. 2% of 2,300 active. AID 652231;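 active = duplicate-averaged calcium signal over 20% of the ionomycin maximum, relative to buffer baseline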;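 note: each well's signal is peak minus trough fluorescence divided by its pre-addition baseline; 0% = buffer wells and 100% = ionomycin wells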
YFP-HEK293 quench = counter-screen for TMEM16A inhibitors: effect in parental YFP-HEK293 cells. shares compounds with TMEM16A inh. 2,300 tested, under 10 active. iodide YFP quench, ionomycin. YFP ratio F(max-min)/F0 at 10 µM. AID 652233;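 active = yellow fluorescent protein signal ratio exceeding the buffer control mean by over 5 SD of those controls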;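 note: ratio is mean of duplicate wells from kinetic YFP trace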
ClC-1 rat inh = rat ClC-1 inhibition, TMEM16A specificity screen. CHO ClC-1-YFP, iodide influx fluorescence quench; iodide control reads 0, buffer control 100. ratio percent, % at 10 µM. shares compounds with TMEM16A inh. 2,300 tested, under 10 active;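 active = duplicate-mean ratio percent above the mean of iodide-only control wells, which defines zero, plus 5 of their SD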;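 note: higher percent means stronger block of ClC-1 iodide influx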
Starred values were filed as active, the others as inactive; i = inactive; . = no result given. Compounds with a hit are over-represented: about 2.5% of the library has one in this group of screens.

SMILES | TMEM16A act | 697 NFkB inh | KLF5 inh | TMEM16A inh | Jurkat NFkB inh | aSyn 5UTR inh | TMEM16A reconf | HEK293 Ca mobil | YFP-HEK293 quench | ClC-1 rat inh
Clc1ccccc1CSC1=NCCCN1 | i | 11.2 | -4.5 | 100* | 7.7 | -3.3 | i | i | -1.14 | -11.0
CCCNC(=O)c1ccc(N2CCC3(CC2)CC(c2ccccc2)=NO3)c([N+](=O)[O-])c1 | i | -10.1 | -21.6 | i | 5.8 | -22.3 | . | . | . | .
Cc1cccc(NC(=S)NCCSc2ccc(Cl)cc2)c1 | i | 11.6 | -12.2 | 100* | -8.6 | 40.8 | 71.5%* | i | -1.05 | -31.5
CC1=CC(C)C(C(=O)O)C(C(=O)O)C1 (configuration not stated) | i | 0.5 | 3.9 | 100* | 12.3 | 8.7 | i | i | -0.83 | -5.0
Cc1ccc(C(=O)N/N=C/c2cn(Cc3ccccc3)c3ccccc23)cn1 | i | -32.0 | -36.9 | 25* | 3.3 | 64.3* | i | i | -1.16 | -13.0
COc1ccc(C2CC(=O)c3c(C)nc(N4CCN(Cc5ccccc5)CC4)nc3C2)cc1OC (configuration not stated) | i | -47.2 | -2.0 | 100* | -10.1 | -11.8 | 26.0%* | i | -0.914 | -14.0
CC(=O)N1CCN(c2ccc(NC(=O)c3ccc([N+](=O)[O-])o3)cc2Cl)CC1 | i | 0.6 | 29.6 | i | 31.4 | 49.1 | . | . | . | .
S=C(Nc1ccc(Cl)cc1)N1CCCC1 | i | -31.8 | -22.2 | i | -25.7 | -34.6 | . | . | . | .
CCC1=NN(C(=O)c2ccccc2Br)C(O)(c2ccc(Br)cc2)C1 (configuration not stated) | i | 20.9 | -13.8 | i | 0.7 | -10.5 | . | . | . | .
CCOc1ccc(-c2[nH]ncc2Oc2cccc(OC)c2)c(O)c1 | i | -3.4 | -31.8 | 100* | 7.0 | 30.1 | i | i | -1 | -10.5
CC(=O)c1cccc(NC(=O)c2cc(-c3cccs3)on2)c1 | i | 0.9 | -1.6 | i | -78.5 | 0.6 | . | . | . | .
N#CC1(Nc2cccc(Br)c2)C(=O)Nc2ccccc21 (configuration not stated) | i | 6.5 | 5.7 | 100* | 8.6 | 3.6 | 63.5%* | i | -0.897 | -13.0
Cc1ccccc1-n1c(=O)c(C#N)cc2c(=O)n3ccccc3nc21 | i | 3.2 | -36.9 | 100* | 2.7 | 6.7 | i | i | -0.929 | -4.5
O=C(Cc1cccs1)Nc1ccc(S(=O)(=O)Nc2ncccn2)cc1 | i | 24.7 | -36.7 | 25* | 13.2 | . | i | i | -1.11 | -6.5
c1ccc2c(c1)ncn2CCCOc1ccc2c(c1)CCC2 | i | -33.9 | -27.9 | 100* | -4.9 | -36.5 | i | i | -1.14 | -8.5
CCOC(=O)c1cccc(NC(=O)c2ccc3c(c2)OCO3)c1 | i | -42.3 | -118.8 | i | -37.1 | -125.8 | . | . | . | .
Cc1cc(C)n(CC(=O)c2ccccc2)c(=O)c1C#N | i | 15.8 | -24.9 | 100* | 8.8 | -9.6 | i | i | -0.895 | -7.5
CCCSc1nnc(CNS(=O)(=O)c2ccc(C)cc2)n1C | i | -5.1 | -41.0 | i | -4.1 | -10.5 | . | . | . | .
COc1cc2c(cc1NCc1ccccn1)oc1ccccc12 | i | -40.0 | -27.7 | 100* | -42.9 | -153.5 | i | i | -1.04 | -13.0
N#CCCN(C(=O)COC(=O)c1cc2ccccc2oc1=O)c1ccccc1 | i | -7.3 | . | . | -12.2 | . | . | . | . | .
Cc1ccc(NC(=O)OCc2cccs2)cc1 | . | -95.1 | -146.4 | i | -102.7 | -190.6 | . | . | . | .
CCC(=O)NN1CCN(c2ccncc2S(=O)(=O)N2CCCCC2)CC1 | i | 11.7 | 4.3 | i | -1.4 | 4.9 | . | . | . | .
CN(C(=O)c1ccccc1OCc1ccc(Cl)cc1)c1ccccc1 | i | -0.2 | -9.3 | i | 1.8 | 23.8 | . | . | . | .
CCCCSc1ccc2nc(-c3ccc(C#N)cc3)cn2c1 | i | -103.7 | -70.8 | 100* | -28.9 | -127.8 | 16.0%* | i | -1.16 | -8.0
CC(=O)c1c(C)oc2c1C(=O)c1ccccc1C2=O | i | . | -12.3 | i | . | -62.1 | . | . | . | .
SMILES | TMEM16A act | 697 NFkB inh | KLF5 inh | TMEM16A inh | Jurkat NFkB inh | aSyn 5UTR inh | TMEM16A reconf | HEK293 Ca mobil | YFP-HEK293 quench | ClC-1 rat inh
Cc1c(C)c2ccc(OCC(=O)N(C)C)c(C)c2oc1=O | i | -20.6 | -27.3 | i | -5.8 | -40.5 | . | . | . | .
COc1ccccc1-c1oc2ccccc2c1C#CC1(O)CCCCC1 | i | 10.7 | . | . | -13.5 | . | . | . | . | .
C=CCn1c2ccccc2c(=O)c2cc(C#CC[C@@H](C)O)ccc21 | i | -140.4 | . | . | -143.7 | . | . | . | . | .
CCOC(=O)c1ccc(NC(=O)CSc2nc(SC)ns2)cc1 | i | -33.3 | -14.3 | 100* | -89.3 | -107.1 | 25.5%* | i | -1.11 | -18.5
Cc1nnc(SCC(=O)c2cc(C)n(-c3ccc4c(c3)OCO4)c2C)s1 | -6.06* | -75.5 | -19.7 | 25* | -6.1 | -151.4 | i | 21.0%* | -1.09 | -11.0
C#CC[N+](C)(C)CCCCCCCC | i | 0.5 | 13.8 | i | 2.3 | 28.3 | . | . | . | .
Cc1ccc(C(C)NC(=O)c2c(C)noc2C)cc1C (configuration not stated) | i | 3.6 | -1.3 | 25* | 0.4 | -3.4 | i | i | -1.02 | -10.0
O=C(c1cccs1)N1CCN(c2cc(Cl)ccc2Cl)CC1 | i | 6.2 | -46.4 | i | 4.6 | -24.6 | . | . | . | .
COc1cc(CN2CCC(n3nccc3NC(=O)CCCc3ccccc3)CC2)ccc1F | i | -37.4 | -7.8 | 25* | -3.5 | 19.4 | 16.5%* | i | -0.886 | -5.5
COc1ccc(OC)c(S(=O)(=O)Nc2ccc(Oc3ccccc3)cc2)c1 | i | -24.0 | -15.3 | 25* | 17.6 | 2.5 | i | i | -1.14 | -13.0
Cc1ccccc1/C=N/NC(=O)Cc1ccc(Cl)cc1 | i | -0.6 | -5.2 | i | 24.3 | -10.9 | . | . | . | .

Assay outcomes deposited in PubChem by several laboratories.
